# TIM10 inh: growth inhibitors of isogenic TIM10 control yeast, primary screen, counter-screen for tim10-1 yeast inhibitor project, luminescence, uHTS | S. cerevisiae TIM10 strain growth, BacTiter-Glo luminescence, 24 h | 1.4% of 330,000 active | inhibition, % at 10 µM;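 active = inhibition of 40% or more at the single tested concentration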;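 also: wild-type TIM10 isogenic control strain grown at permissive 25 °C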
# tim10-1 inh: growth inhibitors of tim10-1 mutant yeast, primary screen, luminescence, uHTS. S. cerevisiae tim10-1 ts strain growth, BacTiter-Glo, 24 h. inhibition, % at 20 µM. 2.2% of 330,000 active;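 active = inhibition of at least 40%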;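 also: mutant grown at 25 °C; 0% = DMSO wells with yeast and 100% = wells holding no yeast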
# NALP1 yeast inh: NALP1 inflammasome inhibitors in reconstituted yeast, colorimetric, S. cerevisiae, triplicate retest. S. cerevisiae NALP1/ASC/caspase-1 growth, X-gal OD620, 72 h. inhibition, % at 10 µM. 0.61% of 280,000 active. AID 2071, 2009; in the data active = inhibition mostly above about 24%, no sharp cut-off; inactive = mostly below about 32%
# NALP3 yeast inh: NALP3 inflammasome inhibitors in reconstituted yeast, primary screen, luminescence, uHTS. Yeast reconstituted NLRP3/ASC/caspase-1, beta-gal luminescence, 24 h. inhibition, % at 10 µM. 0.39% of 330,000 active. AID 2825, 2010;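 active = inhibition of 50% or more; inactive = inhibition below 50%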;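 also: plate controls were induced DMSO wells for no effect and uninduced yeast grown without galactose for full effect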
# tim23-1 inh: growth inhibitors of tim23-1 mutant yeast, primary screen, luminescence, uHTS; S. cerevisiae tim23-1 growth, BacTiter-Glo luminescence, 24 h; inhibition, % at 20 µM; 1.3% of 330,000 active; AID 463212, 2010;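 active = growth inhibition of the mutant yeast at or above 50%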;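 also: temperature-sensitive mutant grown at 25 °C; plate controls were DMSO-treated mutant yeast for no effect and medium wells lacking yeast for full effect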
# PfHsp90 yeast 2: growth inhibition of PfHsp90-expressing yeast, primary screen, antimalarial PfHsp90 inhibitor project, S. cerevisiae, BacTiter-Glo luminescence, single point, set 2; BacTiter-Glo ATP, 48 h; yeast lacking PDR1 and PDR3 efflux regulators; inhibition, % at 9.4 µM; 0.32% of 310,000 active;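 active = every replicate shows inhibition above about 80%, whatever the replicate mean, limit read from the data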;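 also: 0% = DMSO neutral controls and 100% = 20 µM radicicol positive controls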
# tim23-1 confirm: tim23-1 mutant yeast growth inhibitors, confirmation, luminescence, single concentration; shares compounds with tim23-1 inh; S. cerevisiae tim23-1 growth, BacTiter-Glo luminescence, 24 h; inhibition, % at 20 µM; 83% of 4,400 active;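 active = inhibition above about 39% in either of two replicate wells at 20 µM, limit read from the data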;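 also: temperature-sensitive tim23-1 mutant grown at 25 °C; 0% = DMSO wells with yeast and 100% = medium wells without yeast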
# Starred values were filed as active, the others as inactive; · = not tested or not shown. A selection: hits, their analogues and other compounds. The true share with any hit is near 4.2%.
SMILES,TIM10 inh,tim10-1 inh,NALP1 yeast inh,NALP3 yeast inh,tim23-1 inh,PfHsp90 yeast 2,tim23-1 confirm
O=C1C=C(Nc2ccccc2)C(=O)c2ccccc21,14,19,1,39,13,-50,·
CCOC(=O)/C(C#N)=C/c1cc2cc(C)c(C)cc2nc1Cl,30,-3,·,16,62*,4,70*
COc1ccc(-c2cc(-c3ccccc3)n[nH]2)c(O)c1,4,10,7,29,69*,-29,57*
COc1ccc(-c2cc(N3CCCC3)n3ncnc3n2)cc1,19,29,11,11,31,-25,·
Cc1ccc(/C=N/NC(=O)c2ccc(OC3CCCC3)cc2)o1,19,12,27,28,58*,-10,55*
COc1cc(NC(=O)c2cccc(Br)c2)nc(OC)n1,12,13,22,33,25,-20,·
O=c1c(Cl)nc2cc(Cl)ccc2n1CCNc1ncc(C(F)(F)F)cc1Cl,-18,21,-6,24,62*,-6,8
COc1ccc(C2CC2/C(=N/O)c2ccccc2)cc1 (stereo not given),-11,17,-10,19,15,-31,·
CN(CCc1ccccc1)C(=O)c1ccc(NC(=O)Cc2ccc(NC(=O)C3CCN(C(=O)CCc4ccccc4)CC3)cc2)cc1,·,·,·,·,·,-9,·
O=C(Nc1nc2cc3c(cc2s1)OCCO3)C1CCCCC1,17,30,·,32,57*,12,57*
COCCN(C(=O)c1cccc(-n2cnnn2)c1)c1c(N)n(CC(C)C)c(=O)[nH]c1=O,3,7,·,23,-1,-18,·
Cn1cccc1Cc1nnc(SCC(=O)NCC2CCCO2)n1C (stereo not given),1,5,-3,8,3,-27,·
O=C(NC(=S)Nc1ccccc1N1CCOCC1)c1ccco1,33,39,24,-34,55*,-16,38
O=c1[nH]c(NCCCO)nc2c1C1(CCCC1)Cc1ccccc1-2,9,10,9,5,14,7,·
CCN(CC)c1nc(-c2ccccc2)nc2ccccc12,32,27,16,18,51*,1,43*
CN1C[C@@H]2C[C@@H](C3=Cc4cc(Cl)ccc4OC3)N3CCC[C@@]23C1=O,14,16,0,6,24,28,·
COC(=O)c1ccc(OC(=O)c2ccc(OC)cc2)c(OC)c1,-2,-9,2,47,9,-8,·
COc1ccc(O)c(/C=N/NC(=O)c2ccc(CSc3nc(C)cc(C)n3)cc2)c1,11,19,38,15,25,10,·
Cc1ccc(NC(=O)CSc2cn[nH]n2)cc1,-19,4,-12,9,-2,17,·
Nc1nc2c(s1)CCc1c-2cnn1-c1ccccc1,30,21,-1,35,62*,-24,61*
CCCCCN=Cc1c(C)[nH]n(-c2nc3ccccc3s2)c1=O,12,21,-9,4,56*,36,48*
COc1cc(C(=O)NCCC(=O)NC2CCCCCCC2)cc(OC)c1OC,7,10,4,3,56*,-19,14
COc1ccc(/C=C2\Oc3ccccc3C2=O)cc1,0,-5,·,45,31,-6,·
Cc1c(C(=O)OCC(=O)N(C)Cc2ccccc2)oc2ccccc12,0,33,·,28,46,-29,·
Cc1nnc2n(Cc3ccccc3)c(=O)c3c4c(sc3n12)COC(C(C)C)C4 (stereo not given),-1,26,3,7,55*,-12,38
SMILES,TIM10 inh,tim10-1 inh,NALP1 yeast inh,NALP3 yeast inh,tim23-1 inh,PfHsp90 yeast 2,tim23-1 confirm
COCCNc1c2c(nc3c(-c4ccccc4)c(C)nn13)CCCC2,23,32,-8,6,50*,21,38
CC(C)(C)C(=O)Nc1nc(-c2ccc3c(c2)OCO3)cs1,31,30,0,8,55*,-5,50*
CC(C)CC(=O)Nc1ccccc1N1CCN(C(=O)c2ccccc2)CC1,4,13,-3,11,76*,-1,7
O=C1CS(=O)(=O)N(Cc2ccc(F)cc2)c2ccccc21,25,30,·,·,53*,-2,47*
COC(=O)c1cc(-c2ccc(OC)cc2)n[nH]1,5,3,18,32,9,·,·
Cc1oc2cc(O)cc(O)c2c(=O)c1-c1ccc2c(c1)OCCCO2,13,29,-47,23,65*,-12,53*
Cc1nc2ccccc2c(=O)n1/N=C/c1cc(Br)ccc1O,-1,35,21,18,69*,-9,76*
O=C(Nc1ccc(F)c(Cl)c1)C1CC2CCC1C2 (stereo not given),37,22,·,-5,61*,-24,68*
CCOC(=O)c1c(C)oc2c1c(C(c1ccccc1)N1CCOCC1)c(O)c1ccccc12 (stereo not given),39,39,4,8,66*,·,43*
Cc1ccc(C(=O)N2C(=O)C(c3ccccc3)Oc3ccccc32)cc1 (stereo not given),33,38,3,40,69*,-42,53*
Cc1ccc(-c2csc(N3CCN(CCCn4c(C(F)(F)F)nc5ccccc54)CC3)n2)cc1,10,22,28,0,4,-6,·
COC(=O)n1c(=S)oc2cc(Cl)ccc21,16,23,-3,11,78*,·,79*
Nc1ccccc1C(=O)NC(=O)Nc1ccc(Oc2ncc(Br)cn2)c(Cl)c1,·,·,·,·,·,-27,·
O=C(CCC1CCCCC1)NC1CCCCC1,12,8,·,22,22,-2,·
Cc1csc2c(N3CCN(C(=O)Nc4ccc(Cl)c(Cl)c4)CC3)ncnc12,19,27,·,31,67*,6,50*
C/C(=N\Nc1nc(C)cc(-c2ccccc2)n1)c1ccc(O)cc1,26,30,16,4,50*,18,49*
CCCOc1ncnc2c1[nH]c1ccc(C)cc12,14,-55,-1,39,20,·,·
NNC(=O)CN1CCN(c2ncc(C(F)(F)F)cc2Cl)CC1,9,17,2,12,-7,23,·

# Screens from PubChem BioAssay.
